Compound activity (PubChem)
Rows were chosen to be rich in hits. Some 3.8% of all compounds tested hit in one or more screens of this group.
NTMT1 inhibitor: blocks human N-terminal methyltransferase 1 activity | NTMT1 MTase-Glo SAH luminescence, purified enzyme | Potency, µM (top dose mostly 114 µM), hits mostly inhibitors | hit rate 2.5% among 59,000 | AID 1645870; note: nearly all actives have a fitted effect of over 65% in size
Target sequence (Q9BV86 whole entry, looked up): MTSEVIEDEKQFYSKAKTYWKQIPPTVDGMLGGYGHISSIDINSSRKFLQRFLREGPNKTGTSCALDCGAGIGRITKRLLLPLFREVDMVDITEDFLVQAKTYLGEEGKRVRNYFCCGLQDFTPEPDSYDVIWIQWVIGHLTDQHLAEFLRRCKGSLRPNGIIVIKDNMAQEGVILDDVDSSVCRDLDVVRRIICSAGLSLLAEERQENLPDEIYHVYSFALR
DRV1 agonist: agonists of human resolvin D1 receptor DRV1 (GPR32). O75388. CHO-K1 GPR32 beta-arrestin PathHunter luminescence, 90 min; zero percent set by DMSO-only wells. activation, % at 76.9 µM. hit rate 2.5% among 48,000;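 active = activation of at least 60% and not above a set upper limit, about 1 call in 100 departs from these limits; inconclusive = activation of 40% to 60%, or above that upper limit; inactive = activation under 40%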
Target sequence (O75388 whole entry, looked up): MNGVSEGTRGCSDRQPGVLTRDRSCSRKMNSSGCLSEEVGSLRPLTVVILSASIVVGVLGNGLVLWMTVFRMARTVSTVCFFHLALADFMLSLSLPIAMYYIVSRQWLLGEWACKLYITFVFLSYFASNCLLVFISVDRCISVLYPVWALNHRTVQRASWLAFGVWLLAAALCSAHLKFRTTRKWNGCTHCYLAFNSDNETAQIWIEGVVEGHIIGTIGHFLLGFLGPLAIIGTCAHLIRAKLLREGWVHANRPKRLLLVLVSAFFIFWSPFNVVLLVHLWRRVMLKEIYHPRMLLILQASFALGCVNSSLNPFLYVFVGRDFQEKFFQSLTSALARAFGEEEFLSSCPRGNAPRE
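Cells are plated overnight, treated with compounds in DMSO for 90 minutes at 37 °C, and developed with PathHunter detection reagent for 1 hour before luminescence is read; signal reflects beta-arrestin binding to GPR32 in engineered CHO-K1 cells.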
OvCa metastasis: blocks SKOV3ip1 adhesion and invasion in omental model; AID 1963576; Potency, µM (series often up to 45.8 µM), usual class: inhibitors; hit rate 0.1% among 46,000; SKOV3ip1-GFP adhesion/invasion on 3D omental model, fluorescence; note: nearly all actives have a fitted effect of over 65% in size
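Primary human omental fibroblast/mesothelial 3D culture pre-formed 48 h. SKOV3ip1-GFP cells added with compounds (0.36-46 umol/L), incubated 2 h RT/16 h 37 C, fixed; GFP cells quantified at 488/509 nm.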
FH mod: Identification of activators of human fumarate hydratase by quantitative high-throughput screening. FH coupled MDH/diaphorase resazurin fluorescence, 15 min. Potency, µM (highest dose often 79.9 µM), hits mostly inhibitors. hit rate 0.22% among 54,000. AID 1347055, 2019; note: the screen sought activators but most active calls are inhibition curves; nearly all actives have a fitted effect of over 45% in size
A number is an active result; . = inactive; ? = inconclusive; / = no result given; ! = a repeat was not active. Unless noted, calls come from the whole dose curve; as a rule, active = well fitted curve in the direction sought with a large enough effect; inconclusive = small, poorly fitted or top-dose-only effect, or another doubt; inactive = no such curve, though single readings can be large; an effect the other way counts as inactive or inconclusive.

SMILES | NTMT1 inhibitor | DRV1 agonist | OvCa metastasis | FH mod
Cc1ccc(C)c(N2CCN(CCCNC(=O)Cn3c(-c4cccs4)cc4ccccc43)CC2)c1 | . | . | ? | ?
Cc1ccc(S(=O)(=O)N(CC(O)Cn2c3ccccc3c3ccccc32)c2cccc(C(N)=O)c2)cc1 (stereo not drawn) | . | 85.6 | . | ?
CN(Cc1cc(Br)cc(Br)c1N)C1CCCCC1 | . | 95 | . | .
COc1cccc(C2C(C(N)=O)=C(C)Nc3ncnn32)c1 (stereo not drawn) | . | . | . | .
Cc1ccc(NC(=O)c2c(NC(=O)C(F)(F)F)sc3c2CCCCC3)cc1 | . | 62 | . | ?
COc1ccc2c(c1)CCc1c(C(=O)Nc3cnn(Cc4ccc(Cl)cc4Cl)c3)noc1-2 | ? | . | . | ?
CCOC(=O)c1ccc(NC(=O)c2nsc3ccccc23)cc1 | ? | . | . | .
COc1ccc(CNC(=O)Cn2c(=O)oc3cc(S(=O)(=O)N4CCCCCC4)ccc32)cc1 | . | 61 | . | .
COc1cc(Cl)c(C)cc1Nc1c2c(nc3ccccc13)CCC2 | . | . | ? | .
COc1ccc(S(=O)(=O)c2c(SC)nn(CC(=O)Nc3ccc(C)c(Cl)c3)c2N)cc1 | . | 86 | . | ?
Cc1nn(Cc2noc(C(=O)NCc3cccc(F)c3)n2)c(C)c1Br | . | 73 | . | .
Cc1sc(-n2cccc2)c(C(C)NC(=O)Nc2cccc(C(F)(F)F)c2)c1C (stereo not drawn) | . | . | . | .
Brc1c(Br)c(Br)c2n[nH]nc2c1Br | 11µM | . | / | 32µM
CCCCCCCCCC(=O)N[C@@H](Cc1c[nH]c2ccccc12)C(=O)N[C@H](CC(N)=O)C(=O)N[C@@H](CC(=O)O)C(=O)N[C@@H]1C(=O)NCC(=O)N[C@@H](CCCN)C(=O)N[C@@H](CC(=O)O)C(=O)N[C@H](C)C(=O)N[C@@H](CC(=O)O)C(=O)NCC(=O)N[C@H](CO)C(=O)N[C@@H]([C@@H](C)CC(=O)O)C(=O)N[C@@H](CC(=O)c2ccccc2N)C(=O)O[C@@H]1C | . | / | . | .
CCOC(=O)CSc1nc2ccc(NC(=O)COc3ccccc3)cc2s1 | . | 61 | . | .
COc1cc2c(NC3CCN(C4CCCCC4)CC3)nc(N3CCCN(C(C)C)CC3)nc2cc1OCCCN1CCCCC1 | 20µM | / | / | /
COc1cccc(C(c2sc3nc(-c4ccco4)nn3c2O)N2CCCC2)c1 (stereo not drawn) | . | . | . | .
CN1CCc2cccc3c2C1Cc1ccc(O)c(O)c1-3 (stereo not drawn) | / | . | / | 14µM
CCCCSCCCNC(=O)C1CCC(CNS(=O)(=O)c2ccccc2)CC1 (stereo not drawn) | . | . | . | .
COc1ccc(N2CCN(c3nc4ccccc4n4c(C)nnc34)CC2)cc1 | 79.4µM | . | . | .
Cc1cccc(N(C)c2nc3ccc(C)cc3n3cnnc23)c1 | ? | 66 | . | .
Cc1ccc(CNCc2c(C(=O)O)n(Cc3ccc(C)cc3)c3cc(C)ccc23)cc1 | . | 98.3 | . | ?
COc1ccc(-n2nc3c(N4CCCC(C(=O)NCc5ccc(C)cc5)C4)nnc(C)c3c2C)cc1 (stereo not drawn) | ? | 111 | 13µM | .
Cn1cc[nH]c1=S | ? | 65 | / | .
Cc1ccccc1-c1nc(CS(=O)(=O)CC(=O)NCc2cccc(Cl)c2)c(C)o1 | 89.1µM | . | . | .
SMILES | NTMT1 inhibitor | DRV1 agonist | OvCa metastasis | FH mod
Brc1c(Br)c(Br)c2[nH]cnc2c1Br | / | . | / | .
Cc1cccc(C(=O)Nc2ccc(-c3nc4ccccc4s3)cc2Cl)c1 | . | 92 | . | .
COc1cc(=C2C=c3ccccc3=N2)[nH]/c1=C/c1[nH]c(C)cc1C | 40µM | / | / | /
CN1CCN(CCOc2cc(OC3CCOCC3)c3c(Nc4c(Cl)ccc5c4OCO5)ncnc3c2)CC1 | ? | / | . | .
COc1ccccc1/C=C/c1nc(C#N)c(N2CCCCC2)o1 | . | . | . | .
CC(C)C(C)(C)C(C)(C)C(C)(C)S | 32µM | . | / | .
CCOC(=O)c1ccccc1NC(=O)c1cn(CC(C)C)c(=O)c2cc(OC)c(OC)cc12 | . | . | . | .
COC(=O)Nc1nc2ccc(C(=O)c3ccccc3)cc2[nH]1 | 30µM! | . | . | .
Cc1ccc(S(=O)(=O)Nc2nc3n(n2)C(c2ccc(Cl)cc2)C=C(c2ccccc2)N3)cc1 (stereo not drawn) | 35.5µM | 88.5 | . | ?
COc1ccccc1C(=O)NCCn1cc(SCC(=O)Nc2ccccc2F)c2ccccc21 | . | . | . | .
Cc1c(Cl)cccc1NS(=O)(=O)c1ccc2[nH]cc(C(=O)NC3CCCC3)c(=O)c2c1 | . | 101 | . | ?
CCOc1ccccc1NC(=O)Cn1ccn(-c2ccccc2)c(=O)c1=O | . | . | . | .
COC(=O)C1=CO[C@@H](O[C@@H]2O[C@H](CO)[C@@H](O)[C@H](O)[C@H]2O)[C@H]2[C@@H]1[C@H](O)[C@H](O)[C@]2(C)O | . | / | / | .
Oc1ccc(C2CNCc3sccc32)cc1O (stereo not drawn) | / | . | / | 8.91µM
O=C(Cn1nc2c(cc1=O)CCCC2)NCc1ccc(Cl)cc1 | . | . | ? | .
Cc1ccccc1-c1nc(CS(=O)(=O)CC(=O)NCC(C)c2ccccc2)c(C)o1 (stereo not drawn) | . | 70.0 | . | .
O=C(Nc1cccc(Cl)c1)c1c(NC(=O)C(F)(F)F)sc2c1CCCC2 | 8.9µM | . | ? | ?
Cc1ccc(OCC(=O)NCC(c2ccc(Cl)cc2)N2CCCCC2)cc1 (stereo not drawn) | 79µM | . | . | .
CC(C)c1c2cc(-c3ccnc(NC4CCC(NC5CCOCC5)CC4)n3)ccc2nn1C (stereo not drawn) | 45µM | / | / | .
COc1ccc(CN2CCc3c(c(=O)n4ncc(C(=O)N5CCN(c6ccc(F)cc6)CC5)c4n3C)C2)cc1 | ? | . | . | ?
CCC[C@H](NC(=O)[C@@H]1[C@H]2CCC[C@H]2CN1C(=O)[C@@H](NC(=O)[C@@H](NC(=O)c1cnccn1)C1CCCCC1)C(C)(C)C)C(=O)C(=O)NC1CC1 | 44.7µM | / | / | /
Cc1ccccc1NC(=O)c1c(NC(=O)C(F)(F)F)sc2c1CCCCC2 | . | . | . | ?
CCOC(=O)c1c(C)[nH]c(CCC(=O)NCc2ccc(OC)cc2OC)c1C | . | . | . | .
COc1ccc(-c2nc3ccccc3s2)cc1NC(C)=O | . | . | . | .
CCn1c(=O)cc(OCC(=O)N2CCN(c3ccc(C)cc3)C(C)C2)c2ccccc21 (stereo not drawn) | . | 74.2 | . | .
CC(C)c1ccc(NS(=O)(=O)c2ccc3[nH]cc(C(=O)NC4CCCCC4)c(=O)c3c2)cc1 | . | . | . | ?
COc1cc2c(Nc3ccc(Cl)c(Cl)c3F)ncnc2cc1OCC1C[C@@H]2CN(C)C[C@@H]2C1 (stereo partly drawn) | 11µM | / | / | .
CC(C)CCNC(=O)[C@H](CC(C)C)NC(=O)[C@H]1O[C@@H]1C(=O)O | . | / | / | .
CC1=C(C(=O)OC2CCCC2)C(c2ccccc2C(F)(F)F)CC(=O)N1 (stereo not drawn) | . | 96 | . | .
COc1ccc(-c2nc3ccc(NS(=O)(=O)c4ccc(Cl)cc4)cc3o2)cc1 | ? | 79 | . | ?
